Consider 19 molecules from PubChem BioAssay (Tox21).

A short description of test [1]: qHTS assay to identify small molecule antagonists of the progesterone receptor (PR) signaling pathway - cell viability counter screen (AID 1346798). Further: nearly all actives have a fitted effect of over 50% in size. Further: potency means the concentration at half of the fitted maximal effect. Summed up:
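PR-UAS-bla HEK293T cells in medium with 2% charcoal-stripped FBS were treated with compounds plus R5020 for 16 hr at 37C. Cell viability was then read by CellTiter-Glo luminescence after 30 min at room temperature in the same wells.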

Test [2] in a line: qHTS assay to identify small molecule agonists of the TGF-beta/Smad signaling pathway - cell viability counter screen (AID 1346829). Further: nearly all actives have a fitted effect of over 45% in size. Further: potency means the concentration at half of the fitted maximal effect. Summed up:
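Same-well cytotoxicity: CellTiter-Glo added after the 2 hr room-temperature beta-lactamase substrate step, luminescence measured 30 min later; cells had 5 hr of compound at 37 C.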
(In qHTS, concentration-response curves come from the screen itself.)

Test [3] can be described thus: qHTS assay to identify small molecule agonists of the TGF-beta/Smad signaling pathway (AID 1346859; active means well fitted activation curve with a large enough effect in the signal ratio in the repeat runs, not every such curve was filed as active; the % refers to the signal ratio; further: series mostly up to about 77 µM). Summed up: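 HEK 293T cells stably carrying a beta-lactamase reporter driven by the Smad binding element were seeded overnight, exposed to DMSO-dissolved compounds for 5 hr at 37 C, 5% CO2, then loaded with FRET substrate for 2 hr at room temperature.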
Test [4] deals with Thyrotropin-releasing hormone receptor (Homo sapiens) (UniProt P34981). Put plainly: qHTS assay to identify small molecule antagonists of the thyrotropin-releasing hormone receptor (TRHR) signaling pathway (AID 1346877; active means well fitted inhibition curve with a large enough effect in the repeat runs, not every such curve was filed as active; further: potency means the concentration at half of the fitted maximal effect). Summed up:
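Intracellular calcium fluorescence, read kinetically every second over 3 min, reports TRH-evoked signalling in HEK293 cells carrying TRHR. Test compounds were added 5 min ahead of a 1 nM TRH challenge.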

Test [5] is described as follows: Human pregnane X receptor (PXR) small molecule agonists, qHTS cell viability counter screen (AID 1346977). Further: nearly all actives have a fitted effect of over 50% in size. Further: potency means the concentration at half of the fitted maximal effect. Summed up:
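PXR-Luc HepG2 cells in medium with 5% charcoal-stripped FBS were pre-incubated 5hr, then exposed to compounds for 24hr at 37C. Viability was read in the same wells by CellTiter-Fluor fluorescence, reagent added after 23hr with a 1hr incubation.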

A short description of test [6]: Caspase-3/7 induction in HepG2 cells by small molecules, qHTS assay (AID 1346978). Further: nearly all actives have a fitted effect of over 15% in size. Further: potency means the concentration at half of the fitted maximal effect. Summed up: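 Caspase-3/7 induction was measured by Caspase-Glo 3/7 luminescence (30 min, room temperature) after a 17 hr compound exposure of wild-type HepG2 cells seeded at 2,000 per well and pre-incubated 5 hr.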
Test [7] can be described thus: Caspase-3/7 induction in CHO-K1 cells by small molecules, qHTS cell viability counter screen (AID 1346979). Further: nearly all actives have a fitted effect of over 35% in size. Further: potency means the concentration at half of the fitted maximal effect. Summed up: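 Wild-type CHO-K1 cells were seeded at 1,500 per well, rested 5hr at 37 C, then exposed to compounds in DMSO. After 16hr, CellTiter-Fluor reagent was added and fluorescence read 1hr later as the viability measure.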
Test [8] can be described thus: qHTS assay to identify small molecule agonists of the progesterone receptor (PR) signaling pathway - cell viability counter screen (AID 1346799; calls by dose curve; further: nearly all actives have a fitted effect of over 45% in size; further: potency means the concentration at half of the fitted maximal effect). Summed up:
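PR-UAS-bla HEK293T cells, 3,000 per well in medium with 2% charcoal-stripped FBS, were preincubated 6 hr at 37C, then exposed to compounds for 16 hr; viability was read as CellTiter-Glo luminescence after 30 min at room temperature.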

Test [9] has as its target Thyrotropin-releasing hormone receptor (Homo sapiens) (UniProt P34981). The experiment in a line: qHTS assay to identify small molecule agonists of the thyrotropin-releasing hormone receptor (TRHR) signaling pathway (AID 1346891; calls by dose curve; further: series mostly up to about 58 µM). Summed up:
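TRHR-expressing HEK293 cells were plated 18 h at 37 °C/5% CO2, loaded with calcium dye 2 h at 37 °C, then given compound in DMSO; fluorescence was read kinetically for 3 min at 1 s intervals.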

Test [10] in a line: qHTS assay to identify small molecule antagonists of the TGF-beta/Smad signaling pathway - cell viability counter screen (AID 1346824). Further: nearly all actives have a fitted effect of over 50% in size. Summed up:
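Cytotoxicity counter-screen run in the same wells as the beta-lactamase Smad reporter read: CellTiter-Glo luminescence after 30 min at room temperature. HEK 293T SBE-bla cells had 5 hr compound exposure at 37 C with TGF-beta1 (0.25 ng/mL stock).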

Values without a mark were called inactive. Records with an inconclusive call do not appear. The source made the active and inactive calls. Unless noted, the call rests on the fitted dose curve; in most records, active means well fitted curve in the direction sought with a large enough effect in the repeat runs; inconclusive means weak or mixed curves; inactive means no such curve, though single readings can be large; an effect the other way counts as inactive or inconclusive.

Thyrotropin-releasing hormone receptor (Homo sapiens), sequence (P34981 whole entry, looked up): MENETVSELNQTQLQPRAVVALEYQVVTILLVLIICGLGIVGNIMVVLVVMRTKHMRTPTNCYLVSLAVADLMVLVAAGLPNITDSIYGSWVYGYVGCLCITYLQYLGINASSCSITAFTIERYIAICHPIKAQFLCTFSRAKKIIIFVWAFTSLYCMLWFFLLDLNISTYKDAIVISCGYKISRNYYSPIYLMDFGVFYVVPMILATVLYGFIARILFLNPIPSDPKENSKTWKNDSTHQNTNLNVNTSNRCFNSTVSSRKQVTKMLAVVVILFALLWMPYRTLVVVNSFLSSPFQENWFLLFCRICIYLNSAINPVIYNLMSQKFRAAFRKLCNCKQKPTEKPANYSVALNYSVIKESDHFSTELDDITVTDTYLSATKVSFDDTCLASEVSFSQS

Turning to `COc1ccc(OC)c(N=Nc2c(O)ccc3ccccc23)c1`, the Potency result in test [1], in [4] and in test [6] was “inactive” each time. Besides, the values for the Potency in test [2], in [5] and in test [7] were 43.6 µM (active), 10.9 µM (active) and 21.7 µM (active), respectively. The outcome in test [3] was inactive.
`Cn1ccnc1`: the Potency entry in test [1], in [8], in [2], in [4], in test [9] and in [5] was “inactive” each time. Besides, the Potency entry in test [6] and in test [7] was “inactive” throughout. Moreover, the call in [3] was inactive.
As to `O=C1OC(=O)c2cc(-c3ccc4c(c3)C(=O)OC4=O)ccc21`, the Potency result in [1], in [10], in test [2], in [4], in test [9] and in test [6] was “inactive” each time. Further, the Potency entry in test [7] was “inactive”. Besides, the call in [3] was inactive.
In the case of `CO[Si](OC)(c1ccccc1)c1ccccc1`, the Potency result in [8], in [10], in test [2], in test [4], in test [9] and in [5] was “inactive” in each case. Also, the Potency result in [6] was “inactive”. Further, the call in [3] was inactive.
With `C=CC(=O)O[C@H]1C[C@@H]2CC[C@@]1(C)C2(C)C`, the Potency entry in test [1], in test [10], in [2], in [4], in test [9] and in [5] was “inactive” throughout. The Potency entry in test [6] and in [7] was “inactive” each time. In [3], the result was inactive.
Take `CC(=O)[C@]1(O)Cc2c(O)c3c(c(O)c2[C@@H](O[C@H]2C[C@H](N)[C@H](O)[C@H](C)O2)C1)C(=O)c1ccccc1C3=O`: the Potency entry in test [1], in test [10] and in [4] was “inactive” each time. Moreover, the Potency was 1.33 µM (active) in [8], 2.66 µM (active) in test [5], 2.11 µM (active) in [6] and 11.9 µM (active) in test [7]. Also, in [3], the outcome was inactive.
In the case of `CC(=O)CC(N)=O`, the Potency entry in test [1], in [10], in test [2], in [4], in test [9] and in test [5] was “inactive” each time. Also, the Potency entry in test [6] and in test [7] was “inactive” throughout. In test [3], the result was inactive.
For the molecule `CC/C(=C(/c1ccc(O)cc1)c1ccc(OCCN(C)C)cc1)c1ccccc1`, the Potency is 32 µM (active) in [1]; 18 µM (active) in [8]; 18 µM (active) in test [5]; 40.3 µM (active) in test [6]; 32 µM (active) in test [7]. In addition, the Potency result in [4] is “inactive”.
As for `C[C@H]1O[C@@H](O[C@H]2CC[C@@]3(C)[C@H](CC[C@@H]4[C@@H]3C[C@@H](O)[C@]3(C)[C@@H](C5=CC(=O)OC5)CC[C@]43O)C2)C[C@H](O)[C@@H]1O[C@H]1C[C@H](O)[C@H](O[C@H]2C[C@H](O)[C@H](O[C@@H]3O[C@H](CO)[C@@H](O)[C@H](O)[C@H]3O)[C@@H](C)O2)[C@@H](C)O1`, the figures for the Potency in test [1] and in test [8] were 0.298 µM (active) and 0.266 µM (active), respectively. The Potency entry in test [4], in [9], in [6] and in test [7] was “inactive” each time.
With `CCc1cccc(CC)c1`, the Potency result in test [8], in test [10], in test [2], in test [4], in test [9] and in test [5] was “inactive” each time. In addition, the Potency result in test [6] was “inactive”. Besides, the outcome in test [3] was inactive.
For the molecule `CCNc1nc(NC(C)(C)C)nc(OC)n1`, the Potency entry in [1], in test [10], in test [2], in test [4], in [9] and in test [5] was “inactive” throughout. Moreover, the Potency entry in test [6] and in test [7] was “inactive” each time. Further, the molecule was classed as inactive in test [3].
Turning to `CC(=O)Nc1ccc(N=Nc2cc(C)ccc2O)cc1`, the Potency entry in [1], in test [10], in test [2] and in test [6] was “inactive” in each case. For the same molecule, the outcome in [3] was inactive. Further, the Potency in test [7] is 68.6 µM (active).
As to `c1ccc(C[P+](c2ccccc2)(c2ccccc2)c2ccccc2)cc1`, the Potency result in [1], in test [2], in test [4], in test [9] and in [6] was “inactive” each time. For the same molecule, the Potency is 24.3 µM (active) in test [5] and 61.1 µM (active) in test [7].
With `CC/C=C(\C)C=O`, the Potency result in test [1], in test [8], in [2], in [4], in test [9] and in test [5] was “inactive” each time. Besides, the Potency entry in test [6] and in test [7] was “inactive” in each case. Further, the outcome in test [3] was inactive.
For `CN1CCN(CCCN2c3ccccc3Sc3ccc(C(F)(F)F)cc32)CC1`, the Potency is 26.6 µM (active) in [1], 23.7 µM (active) in [5] and 33.5 µM (active) in test [7]. For the same molecule, the Potency entry in test [10], in [2] and in test [6] was “inactive” throughout. For the same molecule, the outcome in test [3] was inactive.
Consider `CCC1(C)C(=O)N(Cl)C(=O)N1Cl` (configuration not stated), for which the Potency entry in test [1], in test [8], in [2], in test [4], in test [9] and in test [5] was “inactive” throughout. Also, the Potency entry in test [6] and in test [7] was “inactive” each time. The call in [3] was inactive.
For `Nc1ccc(N)c([N+](=O)[O-])c1`, the Potency entry in test [1] and in test [6] was “inactive” in each case. For the same molecule, the Potency in [7] is 40.9 µM (active).
`O[Si](c1ccccc1)(c1ccccc1)c1ccccc1`: the Potency result in test [1], in [10], in test [2], in test [5] and in [6] was “inactive” throughout. The outcome in [3] was inactive. In addition, the Potency in [7] is 30.6 µM (active).
Take `O=C1OC2(c3ccccc31)c1ccc(O)c(Br)c1Oc1c2ccc(O)c1Br`: the Potency result in test [1], in test [10], in test [2], in test [5] and in test [6] was “inactive” in each case. The Potency in test [4] is 1.2 µM (active); in test [7], 27.3 µM (active).
